# Screens deposited in PubChem by National Center for Advancing Translational Sciences (NCATS).
# Nrf2 block – Nrf2 qHTS screen for inhibitors; A549 ARE-Fluc reporter, luciferase luminescence, 18-24 h; Potency, µM (highest dose often 46 µM), for inactives: at the top dose activity change, negative = inhibition, actives largely listed as inhibitors; actives 2.1% (n = 360,000); further: on the % scale 0 is the no-effect control and ±100 the full control effect; nearly all actives have a fitted effect of over 60% in size
#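 Nrf2 function is reported as luminescence of an ARE-controlled luciferase in A549 cells. Compounds were tested at several concentrations, and a CellTiter-Fluor read on the same wells flagged cytotoxicity.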
# ATXN2 expr inh – Primary qHTS for Inhibitors of ATXN expression; HEK-293 ATXN2-luciferase reporter, luminescence, 24 h; Potency, µM (doses to about 57 µM), inactives show at the highest dose activity change, negative = inhibition, most hits filed as inhibitors; actives 0.72% (n = 360,000); AID 1745845, 2022; further: on the % scale 0 is the no-effect control and ±100 the full control effect; nearly all actives have a fitted effect of over 55% in size
#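 qHTS (up to 57 uM final) was run with 24 h compound exposure of reporter cells at 37 °C. Each well was multiplexed: SteadyGlo luminescence measured ATXN2-luciferase expression after a fluorogenic Gly-Phe-AFC viability readout (25 uM final).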
# TGFb SMAD3 inh – qHTS for Inhibitors of TGF-b; HepG2 CAGA-GFP TGF-b/SMAD3 reporter, GFP fluorescence, 18 h; TGF-beta stimulated, 500 pg/mL final; Potency, µM (top dose mostly 46.1 µM), without a hit: at the top dose activity, negative = inhibition, most hits filed as inhibitors; actives 1.2% (n = 410,000); AID 588855, 2011; further: on the % scale 0 is the no-effect control and ±100 the full control effect; nearly all actives have a fitted effect of over 65% in size
#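 GFP signal (ex488/em500-530) from TGF-beta-stimulated HEPG2 CAGA-GFP cells, 500 pg/mL final, 18 h at 37 degrees C in DMEM plus 1% FBS, normalized to unstimulated and DMSO-stimulated controls.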
# ATXN viability – Viability Counterscreen for Primary qHTS for Inhibitors of ATXN expression; S2 cells (HEK-293 line with an ATXN2-luciferase reporter) viability, CellTiter-Fluor protease fluorescence, 24 h; Potency, µM (series often up to 56.7 µM), actives largely listed as cytotoxic; actives 0.49% (n = 400,000); further: nearly all actives have a fitted effect of over 40% in size
# HepG2 viability – qHTS for Inhibitors of TGF-b: Cytotox Counterscreen. HepG2 CAGA-GFP viability, ATP luminescence, 18 h. actives 0.76% (n = 410,000). Potency, µM (highest dose often 46.1 µM), for inactives: at the top dose activity change, negative = cytotoxicity, usual class: cytotoxic. AID 588856, 2011
#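 HepG2 CAGA-GFP cells (1000/well, DMEM with 1% FBS) received compound, then TGF-beta at 500 pg/mL final, and were incubated 18 hours at 37 degrees C. Viability was read by CellTiter-Glo luminescence. Media-only wells were set as complete cell-killing and DMSO as no toxicity.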
# A549 viability – Nrf2 qHTS screen for inhibitors: counterscreen for cytotoxicity; A549 ARE-Fluc cells, CellTiter-Fluor viability, 18-24 h; Potency, µM (titrated, usually from 46 µM), for inactives: at the highest dose activity change, negative = cytotoxicity, usual class: inhibitors; actives 0.16% (n = 390,000); further: on the % scale 0 is the no-effect control and ±100 the full control effect
#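 A549 ARE-Fluc cells in 5% FBS OPTI-MEM, 5000 cells/well, rested 2 h then exposed to compounds in concentration-response for 18-24 h at 37 °C. Viability by CellTiter-Fluor fluorescence (Ex 405/Em 525) after 30 min; luciferase luminescence (BugLite, 15 min, RT) read afterwards.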
# The depositor's hits bear a star; i = inactive; ? = inconclusive; / = no result shown. The list is not random: actives were taken first. Their share in the collection is about 3.8%. The call rests on the fitted dose curve; in most records, active means well fitted curve in the direction sought with a large enough effect; inconclusive means small, poorly fitted or top-dose-only effect, or another doubt; inactive means no such curve, though single readings can be large; an effect the other way counts as inactive or inconclusive. Potency means the concentration at half of the fitted maximal effect.
SMILES,Nrf2 block,ATXN2 expr inh,TGFb SMAD3 inh,ATXN viability,HepG2 viability,A549 viability
COc1ccc(OC(C)c2nnc(N)s2)cc1 (stereo not drawn),-18%,/,-10%,?,0%,-3%
CC(C)CN1CCc2nc(N3CCN(C)CC3)ncc2C1,/,13%,11%,i,10%,-16%
CC(SCC(=O)Nc1ccccc1Br)c1nc2ccccc2c(=O)[nH]1 (stereo not drawn),?,-10%,4%,i,-64%,1%
CCCC/C=C/[C@H](c1ccccc1)[C@H](CO)Cc1ccc2ccccc2c1,19%,/,-3%,/,-24%,7%
CC1(Cc2ccc(OC(F)(F)F)cc2)C(=O)Nc2c(Cl)ccc(Cl)c21 (stereo not drawn),/,?,16µM*,?,-113%,/
C/C(Cl)=C/Cn1c(=O)c2c(nc(Br)n2Cc2ccccc2)n(C)c1=O,/,3%,6%,i,33%,5%
CCN(CC)C(=O)c1ccc2c(c1)N(Cc1ccc(C(F)(F)F)cc1)C(=O)c1ccccc1S2,12µM*,?,?,i,-46%,-2%
COc1ccc(C(NC(C)=O)c2ccc3cccnc3c2O)cc1OC (stereo not drawn),/,/,0%,/,15%,/
O=C(C[C@H]1C(=O)N(CCc2ccccc2)C[C@@H]1Cc1ccccc1)Nc1ccccc1,5%,-26%,11µM*,?,-25%,-11%
C[C@@]12CCC=C[C@H]1[C@H](c1ccc3ccccc3c1Br)N(Cc1ccccc1)C2=O,-17%,?,?,35µM*,-35%,0%
COc1ccc(C2C(C(=O)NCC3CCCO3)c3cc(OC)c(OC)cc3C(=O)N2C)cc1OC (stereo not drawn),10%,2%,1%,i,13%,2%
O=C(CCCN1CCOCC1)c1ccc2c(c1)OCCO2,?,-13%,-1%,?,-5%,-2%
COC(=O)c1ccc(CC2(C)C(=O)Nc3ccc(-c4cccc(C(F)(F)F)c4)cc32)o1 (stereo not drawn),/,?,?,32µM*,22µM*,/
COc1ccc(OC)c(NC(=O)[C@H](CSCc2ccccc2)N2Cc3ccccc3C2=O)c1,?,-5%,-14%,i,-19%,-18%
CC(=O)Nc1cccc(NS(=O)(=O)c2ccc3c(c2)CCC(=O)N3)c1,/,/,3%,i,-2%,/
Cc1ccc2nc(N/N=C\c3ccc([N+](=O)[O-])o3)nc(-c3ccccc3)c2c1,?,?,-5%,11µM*,-5%,23µM*
CCOc1ccc2nc(NC(=O)c3ccoc3C)sc2c1,?,2%,-15%,i,1.8µM*,-5%
O=C(CSC1=Nc2ccccc2N=C(c2ccc(F)cc2)C1)Nc1cc(F)ccc1F,/,6%,3%,i,0%,5%
c1nc(N2CCN(Cc3ccc4c(c3)OCO4)CC2)c2[nH]cnc2n1,8%,-1%,-1%,i,3%,10%
COc1ccc(-c2cc(C(=O)Nc3c(C)nn(Cc4ccc(Cl)cc4)c3C)no2)cc1,?,-28%,1%,?,-18%,?
Cc1sc2ncnc(NCC3CCCO3)c2c1C (stereo not drawn),21µM*,-19%,-11%,i,-23%,-12%
O=[N+]([O-])c1ccccc1N(CC1CO1)S(=O)(=O)c1ccccc1 (stereo not drawn),-1%,-4%,12%,i,0%,-9%
O=C(CSc1nnc(-c2ccc(O)cc2)o1)N1CCOCC1,?,21%,0%,i,-17%,-6%
CCCc1nc2c3ccccc3ccn2c1Cc1cccc(Cl)c1,/,2%,-73%,35µM*,-38%,/
